Experimental data from PubChem BioAssay AID1159580 (chemical genetic matrix, 2015).
The campaign covered roughly 5,500 compounds. About 2,000 (36%) were called active. Another 18% or so got no clear call; they are omitted. Cut-off read from the data, not from the text of the source: active = normalized growth mostly below about 0.91 (no sharp cut-off); inconclusive = no clear call, values can overlap the other calls; inactive = mostly above about 0.92. Some of the results follow.

Test: chemical genetic growth profiling, strain panel (AID 1159580);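 note: tested at 20 µM; growth read once vehicle control cultures reached saturation at 30 °C; 1 = growth at the plate median or of vehicle wells; lower values mean less growth of the strain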
Conditions: S. cerevisiae deletion strains, growth OD

Measured: normalized growth

CC(=O)N[C@@H](Cc1c[nH]c2ccccc12)C(=O)OCc1cc(C(F)(F)F)cc(C(F)(F)F)c1
inactive: locus YAL013W, strain DEP1, hits give low values 0.999 | locus YAL040C, strain CLN3, hits give low values 1.02 | locus YDR363W, strain ESC2, hits give low values 1.01 | locus YER002W, strain NOP16, hits give low values 1 | locus YMR263W, strain SAP30, hits give low values 0.994 | locus YNL128W, strain TEP1, hits give low values 1.03 | locus YNL153C, strain GIM3, hits give low values 0.969 | locus YNL175C, strain NOP13, hits give low values 0.985 | locus YNL197C, strain WHI3, hits give low values 0.994 | locus YNL224C, strain SQS1, hits give low values 0.994 | locus YNL322C, strain KRE1, hits give low values 1.01 | locus YOR083W, strain WHI5 (second series), hits give low values 1.03
